Screens as filed in PubChem.
This is a sample that favours compounds with a hit; in the whole collection about 4% have one here.
D1 agonist: activates the human D1 dopamine receptor; P21728; HEK293 T-REx D1 cells, calcium flux, agonist mode; activation, % at 2 µM; hit rate 1% among 360,000; AID 504660; also: 0% is about no effect
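Inducible HEK293 T-REx D1 cells, force-coupled to calcium signalling, were plated at 4000 cells/well with tetracycline and held overnight at 30 C. After no-wash calcium dye loading, compound-evoked calcium rise over 180 s flagged agonists.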
TRHR PAM: allosteric enhancers of human TRH receptor; enhancement, % at 2 µM; hit rate 0.66% among 360,000; AID 493056; TRHR cells, fluo-8 calcium fluorescence, EC20 TRH enhancement; P34981; in the data active = enhancement above about 30%; also: 0% is about no effect
Target sequence (P34981 whole entry, looked up): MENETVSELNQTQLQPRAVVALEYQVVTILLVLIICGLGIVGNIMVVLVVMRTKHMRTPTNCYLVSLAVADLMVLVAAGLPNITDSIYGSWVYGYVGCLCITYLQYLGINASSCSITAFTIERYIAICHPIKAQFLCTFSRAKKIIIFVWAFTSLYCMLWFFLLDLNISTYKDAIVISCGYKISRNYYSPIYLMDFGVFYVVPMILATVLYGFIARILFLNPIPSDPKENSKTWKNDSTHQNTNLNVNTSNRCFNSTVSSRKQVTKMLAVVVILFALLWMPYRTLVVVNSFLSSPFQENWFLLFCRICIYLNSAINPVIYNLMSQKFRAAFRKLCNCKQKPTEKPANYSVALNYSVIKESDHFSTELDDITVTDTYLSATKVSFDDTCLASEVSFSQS
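Enhancer read-out: after compound pinning and an initial kinetic agonist-mode read, an EC20 of TRH (10 nM final) was injected and fluo-8 calcium signal (Ex 480/Em 530) followed at 1 s/cycle for 100 cycles in TRHR-expressing cells.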
D1 PAM: potentiators of human D1 dopamine receptor | P21728 | hit rate 0.036% among 360,000 | HEK293 TREx D1 cells, calcium flux, dopamine EC20 potentiation | potentiation, % at 10 µM | AID 504651; in the data active = potentiation above about 30%; also: 0% is about no effect
D1 antagonist: antagonists of human D1 dopamine receptor; hit rate 3.2% among 360,000; P21728; HEK293 TREx D1 cells, calcium flux, dopamine EC80; active compounds read low; AID 504652; activity change, negative = inhibition, % at 10 µM; in the data active = activity change below about -30%; also: % is scaled to controls: 0 for no effect and ±100 for the full control effect
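Tetracycline-induced HEK293 Trex D1 cells, force-coupled to calcium, dye-loaded; compounds added and read 180 s, then EC80 dopamine added and calcium flux tracked kinetically another 180 s.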
GRP78 ERSR act: induces the endoplasmic reticulum stress response in human glioma cells; U87-MG GRP78 promoter luciferase reporter, 16 h; Potency, µM, without a hit: at the highest dose activation, hits mostly activators; hit rate 0.02% among 420,000; active = well fitted activation curve with a large enough effect; also: potency is read from the fitted curve at half-maximal effect; series mostly up to about 76 µM; % of control where 0% means no effect; nearly all actives have a fitted effect of over 35% in size
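ERSR induction read as luciferase luminescence (Bright-Glo, 10 min at room temperature) in stably transfected human U87-MG glioma cells exposed to compounds for 16 h, using GRP78 as sensor.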
TRHR agonist: TRH receptor (human) agonism; P34981; TRHR cells, calcium flux fluo-8, FDSS agonist mode; activation, % at 2 µM; hit rate 0.18% among 360,000; AID 493084; also: 0% is about no effect
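TRHR-expressing cells loaded with fluo-8 calcium dye; 23 nL library compound pin-transferred, kinetic FDSS fluorescence (Ex 480/Em 530) recorded about 180 s for agonist-induced calcium release, before a 10 nM TRH EC20 addition for potentiator mode.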
An asterisk follows results filed as active; · = no result shown; ! = a repeat was not active. Rule as the data show it, unless noted: active = activation above about 30%; inactive = the rest.

SMILES	D1 agonist	TRHR PAM	D1 PAM	D1 antagonist	GRP78 ERSR act	TRHR agonist
Cc1ccc(C(=O)Nc2nc(-c3ccccn3)cs2)o1	3	3	1	3	4%	1
CCC(C)C1OC2(C=CC1C)CC1CC(C/C=C(\C)C(OC3CC(OC)C(OC4CC(OC)C(NC(C)=O)C(C)O4)C(C)O3)C(C)/C=C/C=C3\COC4C(O)C(C)=CC(C(=O)O1)C34O)O2 (stereo not given) (tested in a mixture with another compound)	·	·	·	·	-11%	·
CCC1=NN(C(=O)Cc2ccccc2)C(O)(c2ccncc2)C1 (stereo not given)	15	26	-3	-41*	-3%	-1
COc1cccc(NC(=O)Nc2cc(C(=O)O)ccc2C)c1	3	-5	-6	-43*	0%	-3
FC(F)Oc1ccc(-c2csc(=Nc3cccnc3)n2CC2CCCO2)cc1 (stereo not given)	15	-6	-2	-31*	-1%	0
Cc1ccc(CNC(=O)CSCc2ccc(F)cc2)cc1	1	-5	-1	-36*!	-1%	0
CCN1CCN(CCCNC(=O)c2cc3c(s2)-c2ccccc2OC3)CC1	0	-6	-13	41	-2%	0
CCOCC(=O)Nc1ccccc1C(=O)OCC	0	-2	-3	0	-4%	-1
COc1ccc(CCN2C(=O)CN=C2Nc2ccc(F)cc2)cc1OC	0	5	2	-39*	-7%	0
COC(=O)c1ccccc1N1C(=O)C2C(C1=O)[C@H]1C=C[C@@H]2C1 (stereo not given in full)	2	4	-3	-4	-3%	0
CC(C)(C)c1ccc(C(=O)NC(=S)NNC(=O)c2cccs2)cc1	367*	7	29	156	14µM*	34*
Cc1ccc(C)c(NC(=O)c2ccccc2NS(=O)(=O)c2cc([N+](=O)[O-])ccc2C)c1	28	-8	-11	-50*	-7%	1
CCc1ccc(NC(=O)CCC(=O)Nc2nnc(C(F)(F)F)s2)cc1	1	-3	-1	-9	8%	0
COc1cc(OC)cc(C(=O)NC(=S)Nc2cccnc2)c1	1	2	-6	-5	0%	-1
O=c1[nH]c(SCc2ccc(Cl)cc2)nc2c1CCC2	1	-6	2	4	10%	0
NC(=O)c1ccc(NC(=O)CNCc2ccccc2Cl)cc1	5	-3	-8	-4	2%	0
CC(CC(=O)N1CCN(c2ccccc2F)CC1)c1ccccc1 (stereo not given)	4	-3	2	-32*	-1%	0
c1cncc(-c2cccnc2)c1	3	-1	-4	-14	-4%	2
CS(=O)(=O)N(CC(=O)N1CCCC1)c1cc(Cl)c(Cl)cc1Cl	39*	9	-7	-14	-3%	-1
CCOC(=O)c1c(C)[nH]c(C(=O)OC(C(=O)N(C)C)c2ccccc2)c1C (stereo not given)	·	·	·	·	-2%	·
COc1ccc(CCN(/C=C2\Sc3ccccc3C2=O)C(C)=O)cc1OC	3	12	0	-11	-7%	1
Cc1cc(C)cc(NC(=O)CN2C(=O)c3ccccc3Sc3ccc(C(=O)N4CCCC4)cc32)c1	3	33*	1	11	-1%	0
CC(/C=N/NC(=O)Cc1cc(=O)[nH][nH]1)=C\c1ccccc1	57*	-9	-9	1	-4%	0
Fc1cccc(NC(=S)NCCCN2CCOCC2)c1	2	3	1	12	-7%	0
COCC(=O)Nc1cc(C(=O)N2CCC(c3ccccc3)CC2)cc2nc(-c3ccccc3)n(C)c12	·	·	·	·	-5%	·
SMILES	D1 agonist	TRHR PAM	D1 PAM	D1 antagonist	GRP78 ERSR act	TRHR agonist
COC(=O)CSc1nc2sc3c(c2c(=O)n1-c1ccc(OC)cc1)CCN(C)C3	2	33*	2	3	-4%	2
O=C(C[n+]1ccccc1Br)c1ccc2c(c1)CCCC2	·	·	·	·	-1%	·
O=C(O)C1C=CCC(C(=O)O)C1 (stereo not given)	·	·	·	·	-1%	·
CC(C)N1C(=O)C(O)(C2COC(C)(C)CC2=O)c2ccccc21 (stereo not given)	1	33*	5	4	0%	0
CC(C)CCNC(=O)c1ccc2c(c1)NC(=O)C(CS(=O)(=O)Cc1cccc(Br)c1)N2 (stereo not given)	5	0	-10	-42*	-4%	-2
O=C(Nc1ncc(S(=O)(=O)c2ccc([N+](=O)[O-])cc2)s1)c1cccc2ccccc12	56*	-3	9	-4	-5%	5
CC(=O)Oc1c(/C=C(\C#N)C(N)=O)[nH]c2ccccc12	53*	4	0	-14	-12%	-1
CNCC[C@@H](Oc1ccc(C(F)(F)F)cc1)c1ccccc1	46*	3	·	·	0%	6
O=C(NCCCCCCNC(=O)c1ccccc1O)c1ccccc1O	29	10	-7	-42*	0%	-1
CN(C)CC/C=C1/c2ccccc2Sc2c(O)cc(Cl)cc21	44*	6	-4	-94*	-2%	0
COc1ccc(S(=O)(=O)N(CCc2ccccc2)CC(=O)N2CCOCC2)cc1	1	1	-4	-74*	-2%	-1
CCOC(=O)c1c(NC(=O)C(C)N2CCN(C(=O)c3ccco3)CC2)sc2c1CCCC2 (stereo not given)	40*	10	-5	-2	-4%	-1
CCCOc1ccc(/C=C2\SC(=S)N(CC3CCCO3)C2=O)cc1 (stereo not given)	8	-4	-3	1	-3%	1
Cc1cc(C=O)cc(C)c1[N+](=O)[O-]	·	·	·	·	-1%	·
Cc1nnc(NC(=O)CSc2nnc(Cc3cccn3C)n2C)s1	2	10	11	-37*	-4%	0
Cc1cc(C)n2c(SCc3ccc(Cl)cc3Cl)nnc2n1	42*	8	10	8	-10%	0
O=C(COc1ccc(F)cc1)Nc1c(C(=O)N2CCC(N3CCCCC3)CC2)oc2ccccc12	4	0	-4	-35*	-3%	0
CCOC(=O)/C(C#N)=C/C=C1/C=CC=CN1C	6	0	-2	6	1%	3
Cc1ccccc1NS(=O)(=O)c1ccc2[nH]cc(C(=O)NC(C)c3ccccc3)c(=O)c2c1 (stereo not given)	7	1	-2	-43*	-6%	1
O=C(CCCn1c(=O)c2cccn2c2ccccc21)Nc1cc(C(F)(F)F)ccc1Cl	0	8	-2	-5	-4%	0
NC(=O)[C@@H]1CSSCCC(=O)N[C@@H](CCCCN=C(N)N)C(=O)NCC(=O)N[C@@H](CC(=O)O)C(=O)N[C@@H](Cc2c[nH]c3ccccc23)C(=O)N2CCC[C@H]2C(=O)N1	·	·	·	·	-2%	·
CCOc1ccc(-c2nc(CSCC(=O)NCc3ccco3)c(C)o2)cc1	4	-4	-6	-37*	-10%	0
